Values joined by “and” are separate entries in the source; they are usually repeats but may differ in a detail not shown here. Identical values can stand only once. About 2,000 (36%) of roughly 5,500 compounds were called active. Another 18% or so got no clear call; they are omitted. Rule as the data show it: active = normalized growth mostly below about 0.91 (no sharp cut-off); inconclusive = no clear call, values can overlap the other calls; inactive = mostly above about 0.92. This is one part of the list.
Assay: chemical genetic growth profiling, strain panel (AID 1159580);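 also: tested at 20 µM; growth read once vehicle control cultures reached saturation at 30 °C; 1 = growth at the plate median or of vehicle wells; lower values mean less growth of the strain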
Conditions: growth OD

Measured: normalized growth

CS(=O)(=O)Nc1ccc([N+](=O)[O-])cc1Oc1ccccc1
inactive: S. cerevisiae deletion strains, locus YJR066W, strain TOR1, hits give low values 0.962 | S. cerevisiae deletion strains, locus YJR075W, strain HOC1, hits give low values 1 | S. cerevisiae deletion strains, locus YKL009W, strain mrt4, hits give low values 0.944 | S. cerevisiae deletion strains, locus YKL068W, hits give low values 0.988 | S. cerevisiae deletion strains, locus YKL085W, strain MDH1 (second series), hits give low values 0.99 | S. cerevisiae deletion strains, locus YKL085W, strain MDH1, hits give low values 0.99 | S. cerevisiae deletion strains, locus YKL160W, strain elf1, hits give low values 0.987 | S. cerevisiae deletion strains, locus YKL190W, strain CNB1, hits give low values 0.983 | S. cerevisiae deletion strains, locus YKR001C, strain vps1, hits give low values 0.938 | S. cerevisiae deletion strains, locus YKR026C, strain gcn3, hits give low values 0.987 | S. cerevisiae deletion strains, locus YKR091W, strain srl3, hits give low values 0.993 | S. cerevisiae deletion strains, locus YLL001W, strain dnm1, hits give low values 0.975 | S. cerevisiae deletion strains, locus YLL026W, hits give low values 0.993 | S. cerevisiae deletion strains, locus YLL041C, strain sdh2, hits give low values 0.995 | S. cerevisiae deletion strains, locus YLR027C, strain aat2, hits give low values 1 | S. cerevisiae deletion strains, locus YLR039C, strain RIC1, hits give low values 0.839 | S. cerevisiae deletion strains, locus YLR058C, strain SHM2, hits give low values 0.966 | S. cerevisiae deletion strains, locus YLR102C, strain apc9, hits give low values 0.984 | S. cerevisiae deletion strains, locus YLR113W, strain HOG1, hits give low values 1.03 | S. cerevisiae deletion strains, locus YLR221C, strain rsa3, hits give low values 0.994 | S. cerevisiae deletion strains, locus YLR258W, strain gsy2, hits give low values 0.988 | S. cerevisiae deletion strains, locus YLR262C, strain YPT6 (second series), hits give low values 0.889 | S. cerevisiae deletion strains, locus YLR262C, strain YPT6, hits give low values 0.75 | S. cerevisiae deletion strains, locus YLR268W, strain sec22, hits give low values 0.958 | S. cerevisiae deletion strains, locus YLR320W, strain mms22, hits give low values 0.994 | S. cerevisiae deletion strains, locus YLR330W, strain CHS5, hits give low values 0.993 | S. cerevisiae deletion strains, locus YLR342W, strain FKS1 (second series), hits give low values 1.08 | S. cerevisiae deletion strains, locus YLR342W, strain FKS1, hits give low values 0.997 | S. cerevisiae deletion strains, locus YLR357W, strain rsc2, hits give low values 0.986 | S. cerevisiae deletion strains, locus YLR370C, strain arc18, hits give low values 0.999 | S. cerevisiae deletion strains, locus YLR371W, strain rom2, hits give low values 0.984 | S. cerevisiae deletion strains, locus YLR384C, strain iki3, hits give low values 0.991 | S. cerevisiae deletion strains, locus YLR418C, strain cdc73, hits give low values 1.01 | S. cerevisiae deletion strains, locus YML016C, strain PPZ1, hits give low values 0.989 | S. cerevisiae deletion strains, locus YML032C, strain rad52, hits give low values 0.958 | S. cerevisiae deletion strains, locus YML120C, strain ndi1, hits give low values 0.993 | S. cerevisiae deletion strains, locus YML124C, strain tub3, hits give low values 0.982 | S. cerevisiae deletion strains, locus YMR058W, strain fet3, hits give low values 0.993 | S. cerevisiae deletion strains, locus YMR078C, strain ctf18, hits give low values 0.975 | S. cerevisiae deletion strains, locus YMR125W, strain sto1, hits give low values 0.984 | S. cerevisiae deletion strains, locus YMR129W, hits give low values 0.983 | S. cerevisiae deletion strains, locus YMR205C, strain PFK2, hits give low values 0.974 | S. cerevisiae deletion strains, locus YMR223W, strain ubp8, hits give low values 0.993 | S. cerevisiae deletion strains, locus YMR231W, strain pep5, hits give low values 1 | S. cerevisiae deletion strains, locus YMR307W, strain GAS1, hits give low values 1.05 and 0.989 | S. cerevisiae deletion strains, locus YNL067W, strain RPL9B, hits give low values 0.953 | S. cerevisiae deletion strains, locus YNL071W, strain lat1, hits give low values 1 | S. cerevisiae deletion strains, locus YNL128W, strain TEP1, hits give low values 0.981 and 0.986 | S. cerevisiae deletion strains, locus YNL175C, strain NOP13, hits give low values 0.995 | S. cerevisiae deletion strains, locus YNL183C, strain NPR1, hits give low values 0.943 | S. cerevisiae deletion strains, locus YNL197C, strain WHI3, hits give low values 0.99 | S. cerevisiae deletion strains, locus YNL209W, strain ssb2, hits give low values 0.994 | S. cerevisiae deletion strains, locus YNL224C, strain SQS1, hits give low values 1 | S. cerevisiae deletion strains, locus YNL233W, strain BNI4, hits give low values 0.927 | S. cerevisiae deletion strains, locus YNL248C, strain rpa49, hits give low values 1 | S. cerevisiae deletion strains, locus YNL250W, strain rad50, hits give low values 0.999 | S. cerevisiae deletion strains, locus YNL271C, strain bni1, hits give low values 0.972 | S. cerevisiae deletion strains, locus YNL298W, strain CLA4, hits give low values 0.966 | S. cerevisiae deletion strains, locus YNL307C, strain MCK1, hits give low values 0.966 | S. cerevisiae deletion strains, locus YNL322C, strain KRE1 (second series), hits give low values 0.994 | S. cerevisiae deletion strains, locus YNL322C, strain KRE1, hits give low values 0.986 and 1.01 | S. cerevisiae deletion strains, locus YNR049C, strain mso1, hits give low values 0.99 | S. cerevisiae deletion strains, locus YNR052C, strain pop2, hits give low values 0.976 | S. cerevisiae deletion strains, locus YOL006C, strain TOP1, hits give low values 0.841 | S. cerevisiae deletion strains, locus YOL012C, strain htz1 1.03 | S. cerevisiae deletion strains, locus YOL147C, strain pex11, hits give low values 0.98 | S. cerevisiae deletion strains, locus YOR001W, strain rrp6, hits give low values 0.99 | S. cerevisiae deletion strains, locus YOR061W, strain CKA2, hits give low values 0.964 | S. cerevisiae deletion strains, locus YOR069W, strain VPS5, hits give low values 0.994 | S. cerevisiae deletion strains, locus YOR070C, strain gyp1, hits give low values 0.986 | S. cerevisiae deletion strains, locus YOR080W, strain dia2, hits give low values 0.991 | S. cerevisiae deletion strains, locus YOR083W, strain WHI5 (second series), hits give low values 0.991 | S. cerevisiae deletion strains, locus YOR083W, strain WHI5, hits give low values 0.986 | S. cerevisiae deletion strains, locus YOR106W, strain vam3, hits give low values 1.01 | S. cerevisiae deletion strains, locus YOR136W, strain idh2, hits give low values 0.977 | S. cerevisiae deletion strains, locus YOR144C, strain elg1, hits give low values 0.981 | S. cerevisiae deletion strains, locus YOR184W, strain ser1, hits give low values 0.951 | S. cerevisiae deletion strains, locus YOR231W, strain MKK1, hits give low values 1.06 | S. cerevisiae deletion strains, locus YOR265W, strain rbl2, hits give low values 1.01 | S. cerevisiae deletion strains, locus YOR270C, strain vph1, hits give low values 0.97 | S. cerevisiae deletion strains, locus YOR290C, strain snf2, hits give low values 0.954 | S. cerevisiae deletion strains, locus YOR316C, strain cot1, hits give low values 0.961 | S. cerevisiae deletion strains, locus YPL051W, strain arl3, hits give low values 0.993 | S. cerevisiae deletion strains, locus YPL055C, strain LGE1, hits give low values 0.879 | S. cerevisiae deletion strains, locus YPL078C, strain atp4, hits give low values 0.994 | S. cerevisiae deletion strains, locus YPL106C, strain sse1, hits give low values 0.991 | S. cerevisiae deletion strains, locus YPL240C, strain hsp82, hits give low values 0.978 | S. cerevisiae deletion strains, locus YPL241C, strain CIN2, hits give low values 1.01 | S. cerevisiae deletion strains, locus YPL256C, strain CLN2, hits give low values 1.03 | S. cerevisiae deletion strains, locus YPR119W, strain clb2, hits give low values 0.973 | S. cerevisiae deletion strains, locus YPR141C, strain kar3, hits give low values 0.973 | S. cerevisiae deletion strains, locus YPR163C, strain tif3, hits give low values 0.988 | S. cerevisiae deletion strains, locus YPR167C, strain met16, hits give low values 0.986 | S. cerevisiae deletion strains, strain wtn01, hits give low values 0.968 | S. cerevisiae strains, strain wild type, hits give low values 0.978

— PubChem BioAssay AID1159580 (chemical genetic matrix, 2015)
